Among the data in PubChem BioAssay (EPA / NIEHS) are outcome and AC50 values, retold here.

Results filed as inconclusive are left out. Calls of active or inactive are those of the source. How the source made its calls, unless noted: active means hit-call score of the fitted dose curve at least 0.9, where 1 is the maximum; inactive means score below 0.9.

Assay [1] is described as follows: ATG_PXRE_CIS: Attagene CIS-FACTORIAL HepG2 Assay for human Pregnane X Receptor Element (PXRE) (AID 2282957). The following applies: HepG2 Attagene CIS-FACTORIAL PXRE reporter, mRNA; actives raise or lower the signal. The method, boiled down:
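Transfect HepG2 with MRTUs (cis promoter elements); dose chemical, incubate 24 h; isolate RNA, RT with oligo(dT), PCR, 6-FAM label, HpaI cut, CE. Gain/loss fit vs DMSO.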

A short description of assay [2]: ATG_RORE_CIS: Attagene CIS-FACTORIAL HepG2 Assay for human RAR-related Orphan Receptor Element (RORE) (AID 2282959). The note with it: HepG2 Attagene cis-factorial RORE reporter, mRNA; actives raise or lower the signal. In a few lines:
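Cells were HepG2 carrying transfected cis-regulated reporter constructs, dosed for 24 hours. Total RNA was reverse-transcribed and reporter cDNA amplified, fluorescently labeled and sized by capillary electrophoresis. Activity was fitted bidirectionally relative to DMSO.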

Assay [3] in a line: ATG_Sox_CIS: Attagene CIS-FACTORIAL HepG2 Assay for human SRY-box transcription factor (SOX) (AID 2282960). The note with it: HepG2 Attagene cis-factorial SOX reporter, mRNA; actives raise or lower the signal. In a few lines:
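Transient MRTU transfection of HepG2; 24 h compound incubation; TriZol RNA, oligo(dT) RT, PCR, 6-FAM primer extension, HpaI cut, CE. Bidirectional fit, DMSO = baseline.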

Assay [4] concerns the target Transcription factor Sp1 (Homo sapiens) (UniProt P08047). Put plainly: ATG_Sp1_CIS: Attagene CIS-FACTORIAL HepG2 Assay for human Specificity Protein 1 (Sp1) (AID 2282961). The following applies: HepG2 Sp1 cis-reporter transcription, actives raise or lower the signal. The method, boiled down: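 Endogenous Sp1 activity was gauged in human liver HepG2 cells bearing transfected reporter units under a cis-regulating promoter. After 24 h dosing, reporter mRNA was quantified by RT-PCR with capillary electrophoresis, and activity fitted bidirectionally versus DMSO.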

Assay [5] has as its target Signal transducer and activator of transcription 3 (Homo sapiens) (UniProt P40763). Put plainly: ATG_STAT3_CIS: Attagene CIS-FACTORIAL HepG2 Assay for human Signal Transducer and Activator of Transcription 3 (STAT3) (AID 2282963). The following applies: HepG2, Attagene cis-factorial STAT3 reporter transcription; actives raise or lower the signal. The method, boiled down: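 HepG2 cells transiently transfected with cis-element-driven multiple reporter transcription units; after 24 h chemical exposure, reporter mRNA measured by RT-PCR, 6-FAM primer-extension labelling, HpaI digestion and capillary electrophoresis. Bidirectional fitting versus DMSO baseline.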

Assay [6] is described as follows: ATG_TA_CIS: Attagene CIS-FACTORIAL HepG2 Assay for human TA Basal Promoter (AID 2282964). The note with it: HepG2 Attagene CIS-factorial TA basal promoter reporter; actives raise or lower the signal. The method, boiled down:
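Background-control readout: TA basal promoter reporter mRNA, fitted in both directions relative to DMSO. Measured by RT-PCR and capillary electrophoresis 24 hours after treating HepG2 human liver cells transiently carrying multiplexed cis-regulated reporter constructs.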

Assay [7] is described as follows: ATG_TCF_b_cat_CIS: Attagene CIS-FACTORIAL HepG2 Assay for human T-Cell-Factor with beta-catenin (TCF/b-cat) (AID 2282965). The note with it: HepG2 TCF/beta-catenin cis-reporter transcription, actives raise or lower the signal. The method, boiled down:
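Using capillary electrophoresis as the read-out, labelled reporter cDNA fragments from transiently transfected HepG2 were sized and quantified. Exposure lasted 24 hours; activity in either direction was referenced to DMSO.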

A short description of assay [8]: ATG_TAL_CIS: Attagene CIS-FACTORIAL HepG2 Assay for human TAL Basal Promoter (AID 2282966).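 Further: background control endpoint measuring basal TAL promoter reporter mRNA not a specific factor.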 The note with it: HepG2 Attagene cis-factorial TAL promoter reporter; actives raise or lower the signal. The method, boiled down: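 Fluorescence of labelled reporter cDNA fragments, resolved by capillary electrophoresis, gave the readout. Human HepG2 liver cells carried transiently transfected cis-element reporter units and were treated for 24 hours; activity was fitted bidirectionally against DMSO.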

Assay [9] is described as follows: ATG_VDRE_CIS: Attagene CIS-FACTORIAL HepG2 Assay for human Vitamin D Receptor Element (VDRE) (AID 2282968). The note with it: HepG2 VDRE cis-reporter transcription, actives raise or lower the signal. The method, boiled down: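 HepG2 cells transiently transfected with cis-element reporter units, dosed 24 h; reporter mRNA measured by RT-PCR, 6-FAM labeling, HpaI digestion and capillary electrophoresis. Activity fitted bidirectionally against DMSO baseline.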

For assay [10], the target named is Estrogen receptor (Homo sapiens) (UniProt P03372). Put plainly: ATG_ERa_TRANS: Attagene TRANS-FACTORIAL HepG2 Assay for human Estrogen Receptor alpha (ERa) (AID 2282970; active means hit-call score of the fitted dose curve at least 0.9, where 1 is the maximum). The note with it: HepG2 Attagene TRANS ERa GAL4 reporter, mRNA. In a few lines:
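Human liver HepG2, transient transfection of multiple GAL4-UAS reporter units; TRANS format (exogenous NR-Gal4 chimera). 24 h dosing. Readout: reporter mRNA, RT-PCR, 6-FAM primer extension, HpaI digest, capillary electrophoresis. Positive direction vs DMSO.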

The target in assay [11] is X-box-binding protein 1 (Homo sapiens) (UniProt P17861). Nature of the assay: ATG_Xbp1_CIS: Attagene CIS-FACTORIAL HepG2 Assay for human X-box Binding Protein 1 (XBP1) (AID 2282972). The following applies: HepG2 XBP1 cis-element reporter, Attagene multiplex; actives raise or lower the signal. The method, boiled down: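 Fluorescence-labelled cDNA fragments from reporter transcripts, separated by capillary electrophoresis, give the signal. Source: HepG2 cells transfected with promoter-driven reporter units, harvested 24 h post-dose. DMSO served as reference for bidirectional curve fitting.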

A short description of assay [12]: ATG_GAL4_TRANS: Attagene TRANS-FACTORIAL HepG2 Assay for GAL4 (Internal Marker) (AID 2282976; active means hit-call score of the fitted dose curve at least 0.9, where 1 is the maximum). The following applies: HepG2 Attagene TRANS GAL4 internal marker reporter. In a few lines:
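First, HepG2 cells were transfected with reporter units under GAL4-UAS control. Next, they were treated with chemical for 24 h. Finally, RNA was reverse-transcribed, PCR-amplified, FAM-labelled and resolved by capillary electrophoresis, with induction scored against DMSO.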

Assay [13] can be described thus: ATG_PPRE_CIS: Attagene CIS-FACTORIAL HepG2 Assay for human Peroxisome Proliferator-activated Response Element (PPRE) (AID 2282958). The following applies: HepG2 PPRE cis-element reporter, Attagene transcription factor profiling; actives raise or lower the signal. In a few lines:
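Cells are first transfected transiently with the multiplexed reporter library, then dosed for 24 h. Total RNA is reverse-transcribed, amplified, fluorescently end-labeled and HpaI-cut before capillary electrophoresis; activity is fitted bidirectionally against DMSO controls.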

Assay [14] can be described thus: ATG_TGFb_CIS: Attagene CIS-FACTORIAL HepG2 Assay for human Transforming Growth Factor (TGF) (AID 2282967). The following applies: HepG2 Attagene CIS TGFb reporter, mRNA transcription; actives raise or lower the signal. In a few lines:
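Endogenous TGFB1-linked transcription factor activity read as reporter mRNA via RT-PCR and capillary electrophoresis, 24 h after dosing transiently transfected HepG2 cells. Gain or loss of signal fitted relative to DMSO.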

The nature of assay [15]: ATG_M_19_TRANS: Attagene TRANS-FACTORIAL HepG2 Assay for M19 Transcription Factor (Internal Marker) (AID 2282974; active means hit-call score of the fitted dose curve at least 0.9, where 1 is the maximum). The note with it: HepG2 Attagene TRANS-FACTORIAL M19 internal marker reporter. In a few lines: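 Cells: human HepG2, transiently transfected with multiplexed reporter transcription units. Exposure: 24 h. Detection: RT-PCR of reporter mRNA with capillary electrophoresis. Analysis: gain-of-signal vs DMSO.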

The nature of assay [16]: ATG_SREBP_CIS: Attagene CIS-FACTORIAL HepG2 Assay for human Sterol Regulatory Element Binding (SREBP) (AID 2282962). The following applies: HepG2 Attagene cis-factorial SREBP reporter, mRNA; actives raise or lower the signal. The method, boiled down:
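mRNA induction of transfected cis-promoter reporters in HepG2 cells, 24 h post-dose. Detection: RT-PCR with 6-FAM-labelled products, HpaI digest, capillary electrophoresis. DMSO served as negative control and baseline.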

For assay [17], the target named is Nuclear receptor subfamily 1 group I member 3 (Homo sapiens) (UniProt Q14994). Nature of the assay: ATG_CAR_TRANS: Attagene TRANS-FACTORIAL HepG2 Assay for human Constitutive Androstane Receptor (CAR) (AID 2282969; active means hit-call score of the fitted dose curve at least 0.9, where 1 is the maximum;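 further: activators raise reporter mRNA above DMSO so AC50 marks induction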). The following applies: HepG2 Attagene TRANS-FACTORIAL CAR reporter. In a few lines:
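HepG2 cells transiently transfected with multiplexed GAL4-UAS reporter units expressing chimeric NR-Gal4 proteins; compound exposure 24 h. Reporter mRNA measured by RT-PCR, 6-FAM labelling, HpaI digestion and capillary electrophoresis; gain-of-signal fitted against DMSO baseline.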

Sequence of Transcription factor Sp1 (Homo sapiens) (P08047 whole entry, looked up): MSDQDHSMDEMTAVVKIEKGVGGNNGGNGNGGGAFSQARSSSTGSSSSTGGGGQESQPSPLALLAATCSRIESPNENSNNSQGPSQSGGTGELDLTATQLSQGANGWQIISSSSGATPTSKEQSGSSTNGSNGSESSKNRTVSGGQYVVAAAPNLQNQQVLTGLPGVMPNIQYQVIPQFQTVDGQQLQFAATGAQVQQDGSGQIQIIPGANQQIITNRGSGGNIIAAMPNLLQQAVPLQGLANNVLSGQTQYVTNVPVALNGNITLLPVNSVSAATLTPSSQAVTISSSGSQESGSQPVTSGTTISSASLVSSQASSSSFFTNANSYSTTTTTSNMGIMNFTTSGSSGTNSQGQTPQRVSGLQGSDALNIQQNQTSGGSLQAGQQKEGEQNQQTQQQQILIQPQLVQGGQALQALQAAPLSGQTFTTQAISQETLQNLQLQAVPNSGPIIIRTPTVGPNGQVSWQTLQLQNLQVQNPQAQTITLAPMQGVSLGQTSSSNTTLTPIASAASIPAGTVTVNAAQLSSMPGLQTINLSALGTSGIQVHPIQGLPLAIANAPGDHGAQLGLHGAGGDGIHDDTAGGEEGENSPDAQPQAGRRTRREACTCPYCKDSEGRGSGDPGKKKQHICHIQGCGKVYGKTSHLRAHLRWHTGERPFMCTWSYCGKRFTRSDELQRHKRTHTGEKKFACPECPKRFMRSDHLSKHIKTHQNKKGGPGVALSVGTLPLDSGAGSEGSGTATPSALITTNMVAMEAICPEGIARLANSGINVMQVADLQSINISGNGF
Sequence of Signal transducer and activator of transcription 3 (Homo sapiens) (P40763 whole entry, looked up): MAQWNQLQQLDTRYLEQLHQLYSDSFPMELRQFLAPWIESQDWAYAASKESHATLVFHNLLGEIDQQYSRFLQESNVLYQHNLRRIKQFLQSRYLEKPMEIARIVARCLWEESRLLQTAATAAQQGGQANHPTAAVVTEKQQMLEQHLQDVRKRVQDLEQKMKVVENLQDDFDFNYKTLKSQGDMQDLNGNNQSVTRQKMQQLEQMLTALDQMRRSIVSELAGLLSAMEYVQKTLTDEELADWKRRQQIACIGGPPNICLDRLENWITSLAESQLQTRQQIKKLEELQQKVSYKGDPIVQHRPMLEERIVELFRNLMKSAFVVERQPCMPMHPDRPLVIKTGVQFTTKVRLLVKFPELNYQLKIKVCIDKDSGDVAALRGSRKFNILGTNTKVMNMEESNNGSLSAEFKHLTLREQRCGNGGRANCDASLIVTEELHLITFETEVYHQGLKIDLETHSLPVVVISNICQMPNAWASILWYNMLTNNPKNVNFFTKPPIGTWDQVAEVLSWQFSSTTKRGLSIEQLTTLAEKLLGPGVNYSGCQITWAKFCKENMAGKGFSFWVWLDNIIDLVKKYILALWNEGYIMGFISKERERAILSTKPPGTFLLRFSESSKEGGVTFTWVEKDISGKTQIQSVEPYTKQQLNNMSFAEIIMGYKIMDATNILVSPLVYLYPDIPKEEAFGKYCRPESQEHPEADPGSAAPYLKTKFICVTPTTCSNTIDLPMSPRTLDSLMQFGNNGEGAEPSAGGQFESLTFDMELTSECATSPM
Sequence of Estrogen receptor (Homo sapiens) (P03372 whole entry, looked up, the tested form may be a part): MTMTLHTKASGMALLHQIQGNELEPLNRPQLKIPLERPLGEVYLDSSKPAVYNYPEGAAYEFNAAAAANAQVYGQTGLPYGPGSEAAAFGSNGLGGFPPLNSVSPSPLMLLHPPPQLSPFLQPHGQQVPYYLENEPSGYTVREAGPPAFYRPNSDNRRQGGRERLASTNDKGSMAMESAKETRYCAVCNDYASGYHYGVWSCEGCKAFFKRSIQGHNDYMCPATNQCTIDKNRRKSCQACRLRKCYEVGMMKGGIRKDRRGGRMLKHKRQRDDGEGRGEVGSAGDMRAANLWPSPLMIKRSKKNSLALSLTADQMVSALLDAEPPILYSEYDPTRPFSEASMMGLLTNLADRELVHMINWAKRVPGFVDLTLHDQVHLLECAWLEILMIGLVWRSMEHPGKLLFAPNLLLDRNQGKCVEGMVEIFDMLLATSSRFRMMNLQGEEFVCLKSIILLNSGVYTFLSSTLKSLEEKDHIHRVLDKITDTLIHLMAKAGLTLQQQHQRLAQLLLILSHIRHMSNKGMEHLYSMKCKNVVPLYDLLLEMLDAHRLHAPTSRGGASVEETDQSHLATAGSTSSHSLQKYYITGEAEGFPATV
Sequence of X-box-binding protein 1 (Homo sapiens) (P17861 whole entry, looked up, the tested form may be a part): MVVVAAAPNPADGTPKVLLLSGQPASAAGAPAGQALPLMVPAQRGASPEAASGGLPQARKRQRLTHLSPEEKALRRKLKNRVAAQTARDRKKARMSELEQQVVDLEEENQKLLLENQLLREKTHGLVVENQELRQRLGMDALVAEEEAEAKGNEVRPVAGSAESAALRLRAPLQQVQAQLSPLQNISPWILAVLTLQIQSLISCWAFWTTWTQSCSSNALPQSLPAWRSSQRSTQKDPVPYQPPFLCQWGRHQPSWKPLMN
Sequence of Nuclear receptor subfamily 1 group I member 3 (Homo sapiens) (Q14994 whole entry, looked up, the tested form may be a part): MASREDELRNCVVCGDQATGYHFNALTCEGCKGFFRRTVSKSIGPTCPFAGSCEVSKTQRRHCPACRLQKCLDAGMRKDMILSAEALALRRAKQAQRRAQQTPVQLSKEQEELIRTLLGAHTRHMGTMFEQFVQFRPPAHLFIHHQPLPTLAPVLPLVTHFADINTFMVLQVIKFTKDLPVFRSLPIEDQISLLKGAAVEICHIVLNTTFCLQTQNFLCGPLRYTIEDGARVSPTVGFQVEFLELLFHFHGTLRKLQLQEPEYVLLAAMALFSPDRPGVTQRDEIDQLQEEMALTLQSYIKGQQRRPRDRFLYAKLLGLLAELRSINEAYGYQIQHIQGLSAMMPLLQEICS

As for `Cc1cc(C)c(C(=O)O)c(C)c1`, the compound was called inactive in assay [1], in assay [2], in assay [3], in assay [4], in [5] and in [6]. The call in assay [7], in [8], in [9], in assay [10], in assay [11] and in assay [12] was inactive.
Regarding `Cc1ccc2oc(=O)ccc2c1`, the call in assay [1], in assay [13], in assay [3], in assay [4], in [5] and in [6] was inactive. Further, the outcome in assay [7], in [8], in assay [14], in assay [10], in [11] and in [15] was inactive. In addition, the compound was classed as inactive in assay [12].
As to `c1ccc(CNCc2ccccc2)cc1`, the AC50 – broadly, the concentration at which the activity in the assay is half-maximal – in assay [1] is 36 µM (active). The call in assay [13], in assay [2], in assay [3], in assay [4], in assay [16] and in assay [5] was inactive. Moreover, the compound was called inactive in assay [6], in [8], in [14], in [9], in assay [10] and in assay [11]. In addition, the call in [12] was inactive.
Regarding `CCCCCCCCCCC=CC#N`, the AC50 in assay [1] is 27.5 µM (active); in assay [10], 73.1 µM (active). The outcome in assay [13], in assay [3], in assay [4], in assay [16], in [5] and in assay [6] was inactive. Moreover, the compound was classed as inactive in assay [7], in [8], in [9], in [17], in assay [11] and in [15].
On to `Cc1ccc2c(c1)C(=O)c1ccccc1C2=O`, for which the AC50 in [1] was 6.22 µM (active); in assay [10], 12.4 µM (active). Moreover, the outcome in [13], in [2], in assay [3], in [4], in [16] and in [5] was inactive. Moreover, the result in [6], in assay [7], in assay [8], in [14], in assay [9] and in [17] was inactive. Also, the compound was classed as inactive in assay [11] and in [12].
